The values that follow come from PMC8384837, “Expanding the binding specificity for RNA recognition by a PUF domain”.

Common to all, as to assay: yeast three-hybrid, YBZ-1, SC-Leu-His + 0.5 mM 3-AT, 4 days
Common to all, as to settings: tags: N-Gal4 AD-HA kept; label: inside an RPR1-promoter hybrid RNA with tandem MS2 sites; ssRNA

One test concerns the target PUM1 PUF domain R1-KCV (Homo sapiens, UniProt Q14671 828-1176, S863K;R864C;Q867V). The gist of the method:
(§1)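 The interaction score is the logarithmic change in variant frequency from input to selection. It uses log2, with a pseudocount of 1 for absent variants, and frequencies came from PCR-amplified, Illumina-sequenced repeat regions. The libraries were Pumilio-1 PUF domains randomized at the three base-contacting residues per repeat, co-expressed with matching RNA elements in strain YBZ-1 (LexA–MS2 coat fusion, HIS3 reporter). Plating lasted four days on SC-Leu (input) or SC-Leu-His + 0.5 mM 3-AT (selection).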

A further test addresses PUM1 PUF domain R5-KHW (Homo sapiens, UniProt Q14671 828-1176, C1007K;R1008H;Q1011W). The gist of the method:
as §1

The next test has as its target PUM1 PUF domain R5-LYC (Homo sapiens, UniProt Q14671 828-1176, C1007L;R1008Y;Q1011C). In a few lines:
as §1

A further test addresses PUM1 PUF domain R4-VPA (Homo sapiens, UniProt Q14671 828-1176, N971V;H972P;Q975A). The gist of the method:
as §1

For a further test, the target named is PUM1 PUF domain R4-CMS (Homo sapiens, UniProt Q14671 828-1176, N971C;H972M;Q975S). In a few lines:
as §1

For a further test, the target named is PUM1 PUF domain R4-DHL (Homo sapiens, UniProt Q14671 828-1176, N971D;Q975L). The gist of the method:
as §1

In a further test the target is PUM1 PUF domain R4-NNH (Homo sapiens, UniProt Q14671 828-1176, H972N;Q975H). In a few lines:
as §1

The next test concerns the target PUM1 PUF domain R4-PYL (Homo sapiens, UniProt Q14671 828-1176, N971P;H972Y;Q975L). In a few lines:
as §1

Another test addresses T1, PUM1 PUF domain R6-VWY (Homo sapiens, UniProt Q14671 828-1176, N1043V;Y1044W;Q1047Y).
T1 sequence: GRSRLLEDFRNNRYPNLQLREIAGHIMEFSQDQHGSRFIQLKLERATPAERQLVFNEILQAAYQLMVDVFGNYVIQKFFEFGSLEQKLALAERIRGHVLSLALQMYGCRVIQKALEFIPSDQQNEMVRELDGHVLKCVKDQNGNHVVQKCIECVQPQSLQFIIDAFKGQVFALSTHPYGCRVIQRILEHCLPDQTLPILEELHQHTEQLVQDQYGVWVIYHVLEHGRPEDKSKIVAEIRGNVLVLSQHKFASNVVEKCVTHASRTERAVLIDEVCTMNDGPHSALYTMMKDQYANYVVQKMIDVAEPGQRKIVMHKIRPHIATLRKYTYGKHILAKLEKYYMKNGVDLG
The gist of the method:
as §1

For the next test, the target named is PUM1 PUF domain R5-GVE (Homo sapiens, UniProt Q14671 828-1176, C1007G;R1008V;Q1011E). The gist of the method: as §1

For “GGCUAGAACUAGUGGAUCCCCCGGCGCCCGGCGGCUCGAGCCCGGGUAAGUGUAAAUUGUCUGCAUGCCGCCGGGCGCCAUGCCUGCAGGUCGACUCUAGAAAACAUG”, the binding signal with PUM1 PUF domain R1-KCV was 3.99 log2 enrichment (interaction score).
Take “GGCUAGAACUAGUGGAUCCCCCGGCGCCCGGCGGCUCGAGCCCGGGUAAGUGUUAAUAGUCUGCAUGCCGCCGGGCGCCAUGCCUGCAGGUCGACUCUAGAAAACAUG”: the binding signal in the test with PUM1 PUF domain R5-KHW was 3.92 log2 enrichment (interaction score); in the test with PUM1 PUF domain R5-LYC, 2.27 log2 enrichment (interaction score).
As for “GGCUAGAACUAGUGGAUCCCCCGGCGCCCGGCGGCUCGAGCCCGGGUAAGUGUCAAUAGUCUGCAUGCCGCCGGGCGCCAUGCCUGCAGGUCGACUCUAGAAAACAUG”, the binding signal with PUM1 PUF domain R5-KHW was 2.97 log2 enrichment (interaction score).
Take “GGCUAGAACUAGUGGAUCCCCCGGCGCCCGGCGGCUCGAGCCCGGGUAAGUGUACAUAGUCUGCAUGCCGCCGGGCGCCAUGCCUGCAGGUCGACUCUAGAAAACAUG”: the values for the binding signal with PUM1 PUF domain R4-VPA and in the test with PUM1 PUF domain R4-CMS were 1.62 log2 enrichment (interaction score) and 2.83 log2 enrichment (interaction score), respectively.
On to “GGCUAGAACUAGUGGAUCCCCCGGCGCCCGGCGGCUCGAGCCCGGGUAAGUGUAUAUAGUCUGCAUGCCGCCGGGCGCCAUGCCUGCAGGUCGACUCUAGAAAACAUG”, for which the binding signal with PUM1 PUF domain R4-VPA was 3.26 log2 enrichment (interaction score); with PUM1 PUF domain R4-DHL, 3.13 log2 enrichment (interaction score); with PUM1 PUF domain R4-NNH it was 2.5 log2 enrichment (interaction score); in the test with PUM1 PUF domain R4-PYL it was 3.32 log2 enrichment (interaction score); with PUM1 PUF domain R4-CMS it was 3.01 log2 enrichment (interaction score).
As to “GGCUAGAACUAGUGGAUCCCCCGGCGCCCGGCGGCUCGAGCCCGGGUAAGUGUAAAUAGUCUGCAUGCCGCCGGGCGCCAUGCCUGCAGGUCGACUCUAGAAAACAUG”, the results for the binding signal with PUM1 PUF domain R4-VPA, with PUM1 PUF domain R4-DHL and in the test with PUM1 PUF domain R5-LYC were 1.54 log2 enrichment (interaction score), 2.49 log2 enrichment (interaction score) and 3.33 log2 enrichment (interaction score), respectively.
As for “GGCUAGAACUAGUGGAUCCCCCGGCGCCCGGCGGCUCGAGCCCGGGUAAGUGAAAAUAGUCUGCAUGCCGCCGGGCGCCAUGCCUGCAGGUCGACUCUAGAAAACAUG”, in the test with PUM1 PUF domain R6-VWY, the binding signal is 3.66 log2 enrichment (interaction score).
As to “GGCUAGAACUAGUGGAUCCCCCGGCGCCCGGCGGCUCGAGCCCGGGUAAGUGUGAAUAGUCUGCAUGCCGCCGGGCGCCAUGCCUGCAGGUCGACUCUAGAAAACAUG”, the binding signal with PUM1 PUF domain R5-GVE is 3.01 log2 enrichment (interaction score).
